Screens (PubChem)
KDM5B inhibitor: KDM5B demethylase inhibition; KDM5B demethylase, FDH-coupled NADH fluorescence (FDH is formaldehyde dehydrogenase); hit rate 2.6% among 220,000; Potency, µM (doses to about 57.7 µM), most hits filed as inhibitors; Q9UGL1; further: nearly all actives have a fitted effect of over 70% in size
Target sequence (Q9UGL1 whole entry, looked up): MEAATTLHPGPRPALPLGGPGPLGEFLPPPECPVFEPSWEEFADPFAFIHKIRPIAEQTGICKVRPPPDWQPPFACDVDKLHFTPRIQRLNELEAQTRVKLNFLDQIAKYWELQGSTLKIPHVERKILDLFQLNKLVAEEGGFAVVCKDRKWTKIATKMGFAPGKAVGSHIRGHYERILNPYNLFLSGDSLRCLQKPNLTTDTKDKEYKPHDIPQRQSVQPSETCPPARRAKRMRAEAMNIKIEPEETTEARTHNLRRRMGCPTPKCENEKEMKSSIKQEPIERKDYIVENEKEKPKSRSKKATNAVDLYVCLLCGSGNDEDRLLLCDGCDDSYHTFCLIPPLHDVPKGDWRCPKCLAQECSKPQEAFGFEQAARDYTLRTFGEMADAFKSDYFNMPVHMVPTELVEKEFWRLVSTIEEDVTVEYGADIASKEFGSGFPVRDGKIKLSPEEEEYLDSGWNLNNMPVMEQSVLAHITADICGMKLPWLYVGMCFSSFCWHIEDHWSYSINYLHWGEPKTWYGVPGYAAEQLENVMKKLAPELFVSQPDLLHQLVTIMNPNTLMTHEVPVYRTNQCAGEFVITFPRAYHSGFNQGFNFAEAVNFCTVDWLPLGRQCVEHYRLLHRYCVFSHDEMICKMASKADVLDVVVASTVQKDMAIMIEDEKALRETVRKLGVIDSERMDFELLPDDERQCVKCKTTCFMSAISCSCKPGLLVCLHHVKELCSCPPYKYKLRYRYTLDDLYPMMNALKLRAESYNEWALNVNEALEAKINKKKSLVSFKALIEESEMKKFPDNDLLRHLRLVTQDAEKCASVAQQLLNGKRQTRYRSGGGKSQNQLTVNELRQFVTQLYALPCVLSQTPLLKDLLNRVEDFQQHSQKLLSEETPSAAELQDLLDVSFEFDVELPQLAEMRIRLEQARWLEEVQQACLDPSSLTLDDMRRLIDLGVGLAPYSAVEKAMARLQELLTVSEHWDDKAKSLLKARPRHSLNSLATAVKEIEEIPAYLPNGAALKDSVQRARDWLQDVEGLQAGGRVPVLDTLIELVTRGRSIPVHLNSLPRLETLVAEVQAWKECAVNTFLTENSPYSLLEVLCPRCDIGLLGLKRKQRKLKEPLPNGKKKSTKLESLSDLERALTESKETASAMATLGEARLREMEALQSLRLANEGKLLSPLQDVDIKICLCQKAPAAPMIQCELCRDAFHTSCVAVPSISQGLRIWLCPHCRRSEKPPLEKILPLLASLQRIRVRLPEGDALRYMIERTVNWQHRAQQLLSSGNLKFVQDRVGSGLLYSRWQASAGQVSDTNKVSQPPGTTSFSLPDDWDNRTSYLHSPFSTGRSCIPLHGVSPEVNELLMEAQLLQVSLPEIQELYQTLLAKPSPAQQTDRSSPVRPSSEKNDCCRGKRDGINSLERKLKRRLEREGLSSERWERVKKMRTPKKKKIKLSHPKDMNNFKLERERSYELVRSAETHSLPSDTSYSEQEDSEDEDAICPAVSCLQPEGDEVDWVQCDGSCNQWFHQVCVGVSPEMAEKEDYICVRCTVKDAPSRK
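Here, H3K4me3 peptide (12.5 µM in substrate mix) is demethylated by KDM5BΔAP, 200 nM final, after 10 min compound exposure. Formaldehyde product is coupled through FDH (0.25 U/mL in mix) to NADH fluorescence; 30-min ΔRFU feeds dose-response curves.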
SNCA viab count: reduces viability of HEK-293 SNCA reporter cells | hit rate 0.12% among 150,000 | Potency, µM (titrated, usually from 57.1 µM), most hits filed as cytotoxic | AID 1671193 | HEK-293-SNCA-luc viability, GF-AFC fluorescence, 24 h; further: nearly all actives have a fitted effect of over 30% in size
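HEK-293-SNCA-luc cells (1500/well) plated 24 h, then exposed 24 h to a dilution series; GF-AFC added 30 min at 37C, fluorescence 405/540 nm; normalised to medium-only and DMSO wells, Hill fit.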
SNCA expr inhib: inhibitors of alpha-synuclein (SNCA) gene expression; HEK-293 SNCA-luciferase knock-in, luminescence, 24 h; Potency, µM (titrated, usually from 57.2 µM), hits mostly inhibitors; hit rate 0.17% among 140,000; AID 1671194; further: nearly all actives have a fitted effect of over 45% in size
IP6K1 inhibitor: IP6K1 kinase inhibition; Q92551; IP6K1 kinase, ADP-Glo luminescence, 2 h; stronger effect = lower value; activity change, % (series mostly up to about 58 µM); hit rate 0.81% among 140,000; AID 1645851; in the data active means activity change below about -25%
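ADP-Glo luminescence measures ADP made by human IP6K1 during a 2 h RT reaction with ATP/IP6 (mix at 1.3 mM/130 uM); top library doses 57.5 and 19.1 uM final.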
Large screens that a line does not name were inactive. Sampled rows, rich in hits. Any-hit rate of the full collection: about 2.8%. Unless noted, the call rests on the fitted dose curve; in most records, active means well fitted curve in the direction sought with a large enough effect; inconclusive means small, poorly fitted or top-dose-only effect, or another doubt; inactive means no such curve, though single readings can be large; an effect the other way counts as inactive or inconclusive.

O=c1cc(N2CCOCC2)oc2c(-c3cccc(F)c3)nccc12	KDM5B inhibitor 40µM
CN1CCC2(C1)CN(CC1CC1)c1ccc(C(=O)NC3CCC3)cc12 (stereo not drawn)	KDM5B inhibitor 35.5µM
CCOCCCNCc1cc(=O)oc2ccc3ccccc3c12	none (no result: SNCA viab count, SNCA expr inhib, IP6K1 inhibitor)
O=C(O)COCC(=O)N[C@H]1CCN2C(=O)c3cc(/C=C/c4ccccc4)ccc3NC(=O)[C@H]12	KDM5B inhibitor 31.6µM
COCCN1CC2(CCC1=O)CCN(c1nc(C(C)C)ccc1C#N)CC2	KDM5B inhibitor 28µM, SNCA expr inhib inconclusive
C[C@@]12CO[C@H](c3ccccc3)C[C@@H]1C[C@H](N1CCN(CCOCc3ccccc3)CC1)C2	none (no result: KDM5B inhibitor, SNCA viab count, SNCA expr inhib)
CCCNC(=O)CCc1cc2cc(OC)ccc2[nH]c1=O	KDM5B inhibitor 31.6µM
CCOC(=O)C1CCN(C(=O)c2cn3ccnc(-c4ccc(OC)cc4)c3n2)CC1	KDM5B inhibitor 25µM
O=C(Cc1c[nH]c2ncc(-c3ccccc3Oc3ccccc3)cc12)N1CCOCC1	KDM5B inhibitor inconclusive, SNCA expr inhib inconclusive
Cc1cnc(-c2ccccc2)n1CCC1CCN(C(=O)C2(c3ccccc3)CC2)CC1	none (no result: KDM5B inhibitor)
CCc1nc2nccc(-c3ccsc3)n2n1	KDM5B inhibitor 25µM
NC(=O)C1CCN(c2cc(-c3noc([C@@H]4CCCN4Cc4ccc(F)c(F)c4)n3)ccn2)CC1	KDM5B inhibitor 25µM
c1cc(-c2cc3c(ccn3Cc3ccncc3)c(N3CCOCC3)n2)cc(N2CCOCC2)c1	KDM5B inhibitor 20µM
COCCNC(=O)C1(C)CN(Cc2ccccc2)Cc2ccc(N3CCOCC3)nc21 (stereo not drawn)	KDM5B inhibitor 31.6µM
COCc1cn2c(=O)n(C)cc(-c3ccc(OC)nc3)c2n1	none
COc1cc(/C=N/O)c(Br)cc1OCc1ccccc1Cl	none (no result: SNCA viab count, SNCA expr inhib, IP6K1 inhibitor)
Cn1cc(-c2cc(=O)c3ccnc(NC4CCOCC4)c3o2)cn1	none
CCc1cnn2c(NCc3ccc[n+]([O-])c3)cc(N3CCCC[C@@H]3CCO)nc12	SNCA viab count inconclusive, SNCA expr inhib 0.0607µM (no result: KDM5B inhibitor, IP6K1 inhibitor)
Cn1c(C(=O)N2CCN(c3ccccn3)CC2)nc2nc(-c3ccccc3)c(Cl)cc21	KDM5B inhibitor 35µM, SNCA viab count inconclusive, SNCA expr inhib inconclusive
CCCc1noc(-c2ccn3c(CNC(=O)c4ccccc4F)nnc3c2)n1	KDM5B inhibitor 8.9µM
O=C(NC1CC1)c1nc2cccnc2n(CCc2ccccc2)c1=O	SNCA expr inhib inconclusive (no result: KDM5B inhibitor)
COc1cc(C(=O)Nc2ccc3oc(-c4ccccc4Cl)nc3c2)cc(OC)c1OC	none (no result: SNCA viab count, SNCA expr inhib, IP6K1 inhibitor)
O=c1cc(-c2cccnc2)oc2c(-c3ccccc3F)nccc12	KDM5B inhibitor 35µM, SNCA expr inhib inconclusive
COCc1nc2nccc(-c3ccsc3)n2n1	KDM5B inhibitor 28µM
O=C(Cc1c[nH]c2ncc(-c3cccc(CO)c3)cc12)N1CCOCC1	KDM5B inhibitor 28µM
CCCOc1ccc(C(N)=O)cc1	none (no result: SNCA viab count, SNCA expr inhib, IP6K1 inhibitor)
CC(C)CNC(=O)C1(CCO)CCN(c2ncccn2)C1 (stereo not drawn)	KDM5B inhibitor 25µM
O=c1[nH]c(CN2CCCCCCC2)nc2c(Br)cc(Br)cc12	none (no result: SNCA viab count, SNCA expr inhib, IP6K1 inhibitor)
Cc1cc(C)c(C)c(S(=O)(=O)NC2CCN(c3ccc(=O)n(CC4CC4)n3)CC2)c1C	KDM5B inhibitor 35µM, SNCA expr inhib inconclusive
CC1(C)CC(NC(=S)NCCc2ccccc2)CC(C)(CNC(=S)NCCc2ccccc2)C1 (stereo not drawn)	none (no result: SNCA viab count, SNCA expr inhib, IP6K1 inhibitor)
Cc1nn(-c2ccccc2)c2c1C(C(C)C)N(C1CCN(C(=O)c3ccc(Cl)cc3)CC1)C2=O (stereo not drawn)	none (no result: KDM5B inhibitor, SNCA viab count, SNCA expr inhib)
COc1ccc(NC(=O)CCS(=O)(=O)c2nc(-c3cccs3)cc(C(F)(F)F)n2)cc1	SNCA viab count inconclusive, SNCA expr inhib 35µM
Cc1cc(Nc2cc(N3CCN(C)CC3)nc(/C=C/c3ccccc3)n2)n[nH]1	SNCA viab count 29.9µM (no result: KDM5B inhibitor, SNCA expr inhib)
CCCCn1nc(C(=O)N(C)C2CCS(=O)(=O)C2)c2ccccc2c1=O (stereo not drawn)	none (no result: SNCA viab count, SNCA expr inhib, IP6K1 inhibitor)
O=C(O)c1cc(-c2cncnc2)cc(S(=O)(=O)N2CCCCCC2)c1	none
Cn1nc(C(=O)NC2CCCc3c2[nH]c2ccccc32)c2ccccc2c1=O (stereo not drawn)	KDM5B inhibitor 25µM
CC(C)Oc1cccc2c1c(NC(=O)c1ccn(C)n1)nn2Cc1ccccc1	KDM5B inhibitor 25.1µM, SNCA expr inhib inconclusive
CCCc1noc(-c2nc(-c3ccc4c(c3)OCO4)no2)n1	KDM5B inhibitor 25µM
O=C(c1ccc2nc[nH]c2c1)N1CCCC2(C1)Nc1cccnc1NC2=NC1CCCC1 (stereo not drawn)	KDM5B inhibitor 28µM, SNCA viab count inconclusive
Cc1ccc(-c2nnc3ccc(N4CCN(Cc5ccccc5)CC4)nn23)nc1	KDM5B inhibitor 35µM
O=C(Nc1ccccc1Cl)C1CCN(c2ncnc3nc[nH]c23)CC1	none (no result: SNCA viab count, SNCA expr inhib, IP6K1 inhibitor)
CN(c1ccccc1)c1cc(=O)c2ccnc(NCC3CCOCC3)c2o1	none
CNc1nc(-c2ccc(NC(=O)C(C)C)cc2)cs1	none (no result: SNCA viab count, SNCA expr inhib, IP6K1 inhibitor)
Cc1oc(C(O)c2ccccc2F)nc1C(=O)Nc1ccccc1C(N)=O (stereo not drawn)	KDM5B inhibitor 35.5µM
Cc1nc(CC(=O)N2CC[C@@H](NC(=O)c3cnccn3)[C@H](O)C2)cs1	none
CC(Sc1n[nH]c(-c2ccccc2)n1)C(=O)Nc1cccc(C(F)(F)F)c1 (stereo not drawn)	none (no result: SNCA viab count, SNCA expr inhib, IP6K1 inhibitor)
CN1Cc2cccn2CC1CNC(=O)c1ccccc1F (stereo not drawn)	KDM5B inhibitor inconclusive
Cc1ccc(-n2ncc(C(=O)N3CCN(c4cccc(C)c4C)CC3)c2C2CCNCC2)c(C)c1	KDM5B inhibitor inconclusive, SNCA viab count inconclusive
COc1ccc(C(=O)N2CCN3C(=O)c4cc(-c5ccc(Cl)cc5)ccc4NC(=O)[C@@H]3C2)cc1	KDM5B inhibitor inconclusive, SNCA expr inhib inconclusive
O=C(Cc1c[nH]c2ncc(-c3cccc(O)c3)cc12)N1CCOCC1	KDM5B inhibitor inconclusive, SNCA expr inhib inconclusive
O=c1cc(CN2CCN(c3ccccc3)CC2)occ1OCc1ccccc1	none (no result: SNCA viab count, SNCA expr inhib, IP6K1 inhibitor)
COC(=O)CC1CCCCN1CC(=O)NC(=O)NCc1ccco1 (stereo not drawn)	none (no result: SNCA viab count, SNCA expr inhib, IP6K1 inhibitor)
CN(C)c1cc(=O)c2ccnc(-c3ccccc3F)c2o1	none
COc1cccc(-c2nc(-c3c(C)noc3C)cc3c2cc(C)n3CCN(C)C)c1OC	KDM5B inhibitor 40µM
Fc1ccccc1-c1noc(-c2nc(-c3ccc4c(c3)OCO4)no2)n1	KDM5B inhibitor 25µM
O=C(c1ccc(N2CC3CC(C2)[C@H]2CCCC(=O)N2C3)nc1)N1CCN(c2ncccn2)CC1 (stereo partly drawn)	KDM5B inhibitor inconclusive
COC1=C(c2ccc(F)cc2)C(=O)N(Cc2ccccc2)C1	none (no result: KDM5B inhibitor, SNCA viab count, SNCA expr inhib)
O=C(NCC1Cn2cccc2CN1Cc1cccnc1)Nc1ccccc1 (stereo not drawn)	KDM5B inhibitor inconclusive
